Screen size: about 370,000 compounds; about 2,600 (0.7%) were called active.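 How the source made its calls: active means inhibition above a per-plate cutoff, mean inhibition of test wells between control levels plus 3 SD (cut at about 38% in these data); inactive means the rest.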 The sample as a whole holds a higher share of actives than the screen did.
Target: COUP transcription factor 2 (Homo sapiens) (UniProt P24468)
Assay: COUP-TFII reporter suppression in human cells – cell-based, luciferase reporter, HEK293T, luminescence, primary screen (AID 686940);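 further: cells cotransfected with COUP-TFII expression vector driving the NGFI-A reporter; 0% = median of COUP-TF2 test wells and 100% = reporter-only cells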
Details: HEK293T NGFI-A luciferase reporter, at 8.6 µM, hits give high values

Sequence of COUP transcription factor 2 (Homo sapiens) (P24468 whole entry, looked up): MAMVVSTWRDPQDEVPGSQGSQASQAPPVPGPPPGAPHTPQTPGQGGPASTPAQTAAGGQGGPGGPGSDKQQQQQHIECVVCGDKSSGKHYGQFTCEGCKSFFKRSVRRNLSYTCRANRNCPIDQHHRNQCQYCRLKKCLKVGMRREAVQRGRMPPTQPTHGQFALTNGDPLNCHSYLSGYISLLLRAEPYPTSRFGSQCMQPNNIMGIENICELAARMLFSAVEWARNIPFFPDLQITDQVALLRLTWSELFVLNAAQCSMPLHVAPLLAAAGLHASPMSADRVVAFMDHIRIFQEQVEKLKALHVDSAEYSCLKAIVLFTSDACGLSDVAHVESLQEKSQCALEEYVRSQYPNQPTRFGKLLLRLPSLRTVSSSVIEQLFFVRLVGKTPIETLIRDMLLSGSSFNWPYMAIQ

inhibition, inactive:
COC(=O)[C@]12C[C@H](CC(=O)NCC34CC5CC(CC(C5)C3)C4)C(=O)N(Cc3ccc(Cl)cc3Cl)C1=C[C@H](COCc1ccccc1)O[C@@H]2C -8.65%
O=C1C=C(c2cccc(Cl)c2O)C[C@@H](c2ccc(F)cc2)C1 4.63%
O=C(Nc1ccc(CN2CCOCC2)cc1)c1cc(Cl)ccc1Cl 5.94%
COc1ccc(C(=O)NC2CC(C)(C)Cc3c2cnn3-c2ccccc2)c(OC)c1 (stereo not given) -0.91%
COc1ccc(C#CCNCc2ccc(OC)cc2OC)cc1 -3.51%
CCOC(=O)[C@]12CCCC3=C1N(CCC3)C(=O)[C@@H](CC(=O)N1CCSCC1)C2 -5.73%
COc1ccc(CN(CCN2CCOCC2)C(=O)c2ccc(C)cc2)cc1OC -7.96%
CCOC(=O)N1CCN(C(=O)C[C@H]2C[C@@]3(C(=O)OC)C(=C[C@H](C(C)(C)C)O[C@@H]3C)N(Cc3ccc(Cl)cc3Cl)C2=O)CC1 -1.12%
COC(=O)[C@]12C[C@H](CC(=O)NCc3ccccc3)C(=O)N(Cc3ccccc3)C1=C[C@H](COCc1ccccc1)O[C@@H]2C 7.28%
CCOc1ccc(Br)cc1CSC(=N)N 22.1%
COC(=O)C1CN(Cc2cn(Cc3ccc(F)cc3)nn2)CCS(=O)(=O)N1Cc1ccc(Cl)cc1 (stereo not given) 7.03%
FC(F)(F)c1cccc(Cn2ccc3ccc(-c4ccc5ccn(Cc6ccccc6)c5c4)cc32)c1 6.43%
COc1ccc(CNC(=O)COc2cccnc2[N+](=O)[O-])cc1 0.02%
COCCn1c(SCC(=O)Nc2nc(C)cs2)nnc1C(C)C -1.64%
Cc1ccc(S(=O)(=O)NCCC(=O)NC2CCN(Cc3ccccc3)CC2)cc1 9.92%
Cc1c(C(C)c2ccccc2O)[nH]c2ccccc12 (stereo not given) 13.6%
Cc1cc(C)n2ncc(C(=O)Nc3ccc4c(c3)OCCO4)c2n1 -31.2%
CC(O)(c1cccc(F)c1)c1nc(-c2ccc3c(c2)OCO3)cs1 (stereo not given) 8.11%
CCn1c(=O)c(=O)[nH]c2c(=O)oc3ccc(S(=O)(=O)Nc4ccc(OC)cc4)cc3c21 4.47%
Cc1ccc(S(=O)(=O)N(C)CC(=O)N2CCc3ccccc32)cc1 -12.3%
CN1[C@H](Cc2ccccc2)COc2cccc(N3CCSCC3)c2S1(=O)=O 5.38%
Cc1cc(C(=O)COC(=O)CNC(=O)c2ccc(F)cc2)c(C)n1Cc1ccco1 22.8%
Cc1cc(C(=O)COc2ccccc2Cl)c(C)n1C1CC1 -24.6%
Cc1ccc(S(=O)(=O)N2CCCC(C(=O)N3CCN(C)CC3)C2)cc1 (stereo not given) 8.22%
CCn1c(SCC(C)=O)nc2sc3c(c2c1=O)CCCC3 -12%
O=C(COc1ccccc1)Nc1ccc(N2CCN(C(=O)c3cccs3)CC2)cc1 -0.29%
Cc1ccc(N2CC(C(=O)Nc3ccc(S(=O)(=O)N4CCCC4)cc3)CC2=O)cc1C (stereo not given) -1.2%
C[C@H]1[C@H](NC(=O)c2cccc(N(C)C)c2)CC[C@@]23CCCN2C(=O)CCC[C@@H]13 4.37%
CC(=O)c1cc(-c2ccc3ccccc3c2)c(=O)n2c1CCC2 16.2%
CC1(C(=O)NS(=O)(=O)c2ccccc2)CCN1C(=O)Cc1ccc(-c2ccccc2)cc1 (stereo not given) -9.63%
Cc1ccc(NC(=O)c2cc(C)nn2-c2ccccc2)c(C)c1 -0.68%
Cc1ccc(-n2c(SCC(=O)Nc3ccc(S(=O)(=O)Nc4nccs4)cc3)nnc2-c2ccncc2)cc1 3.85%
O=C(Nc1ccc(Cl)c(Cl)c1)N1CC=C(c2ccccc2)CC1 -16.9%
COC1=C[C@H](C(=O)NCCNC(C)=O)[C@H](C)[C@@H](c2ccccc2)CC1=O 12%
COc1ccc(CCNC(=O)COC(=O)Cc2cc(OC)c(OC)c(OC)c2)cc1 2.38%
O=C(CCc1ccccc1)NCCc1cccs1 -20.7%
COC(=O)C[C@@H]1CC[C@H]2[C@@H](COc3ccc(NS(=O)(=O)CC(F)(F)F)cc3C(=O)N2C)O1 -17.9%
CCOC(=O)[C@]12CCCC=C1N(Cc1ccc(OC)cc1)C(=O)[C@@H]2CC(=O)N1CCOCC1 11.8%
COCCn1c(C)cc(C(=O)COC(=O)CNC(=O)c2ccco2)c1C -5.61%
CCOC(=O)C1=C(N)N2C(=O)C(C)SC2=C(C(=O)OCC)C1c1cc(OC)c(OC)c(OC)c1 (stereo not given) -10.4%
CN(Cc1cccs1)C(=O)CN1C(=O)c2ccccc2S1(=O)=O -15.9%
Clc1ccc(-n2c(SC/C=C/c3ccccc3)nnc2-c2ccco2)cc1 13.9%
C#CCNC(=O)C[C@H]1C[C@@]2(C(=O)OC)C(=C[C@H](C(C)C)O[C@@H]2C2CC2)N(Cc2ccco2)C1=O -5.51%
CCOC(=O)c1ccc(NC(=O)CCn2c(=O)oc3ccccc32)cc1 6.76%

inhibition, active:
O=C(Nc1nc(-c2ccc3c(c2)OCO3)cs1)c1ccncc1 52.5%
CCc1ccc(N(CC)c2ncnc3nc[nH]c23)cc1 39.6%
COc1ccc(CNc2ncnc3ccccc23)cc1 56.7%
CC1(C)CC(N2CCN(C(c3ccccc3)c3ccccc3)CC2)=CC(=[N+]2CCCCC2)C1 85.2%
CN(O)C(=S)c1ccccc1 43.2%
Fc1ccc2[nH]c3c(N4CCSCC4)ncnc3c2c1 45.2%
CC(=O)Nc1ccc(-c2csc(NC(=O)Nc3ccccc3)n2)cc1 60.9%
COc1cc(CC(=O)Nc2nc(-c3ccc(F)c(F)c3)cs2)cc(OC)c1OC 64.1%
Cn1c(Cc2cccc3ccccc23)nnc1SCC(=O)N1CCN(c2cccc(Cl)c2)CC1 42.6%
N=C(N)SCc1cccc2ccccc12 38.5%
Cc1ccc(Nc2nc(CSc3nnc(-c4ccncc4)n3-c3ccccc3C)cs2)cc1 39.8%

— PubChem BioAssay AID686940 (The Scripps Research Institute Molecular Screening Center, 2013)
